Shown are actives, neighbours in structure and some others; about 12% of the full set was active somewhere.
PLK1 PBD inh: blocks phosphopeptide binding to human PLK1 polo-box domain | P53350 | Plk1 PBD binding of FITC phosphopeptide, fluorescence polarization | Potency, µM, inactives show max response, negative = inhibition, hits mostly inhibitors | 360,000 compounds, 2.8% hits | AID 720504; note: series mostly up to about 57 µM; % is set by controls: 0 for no effect and ±100 for the full control effect; nearly all actives have a fitted effect of over 65% in size
Target sequence (P53350 whole entry, looked up, the tested form may be a part): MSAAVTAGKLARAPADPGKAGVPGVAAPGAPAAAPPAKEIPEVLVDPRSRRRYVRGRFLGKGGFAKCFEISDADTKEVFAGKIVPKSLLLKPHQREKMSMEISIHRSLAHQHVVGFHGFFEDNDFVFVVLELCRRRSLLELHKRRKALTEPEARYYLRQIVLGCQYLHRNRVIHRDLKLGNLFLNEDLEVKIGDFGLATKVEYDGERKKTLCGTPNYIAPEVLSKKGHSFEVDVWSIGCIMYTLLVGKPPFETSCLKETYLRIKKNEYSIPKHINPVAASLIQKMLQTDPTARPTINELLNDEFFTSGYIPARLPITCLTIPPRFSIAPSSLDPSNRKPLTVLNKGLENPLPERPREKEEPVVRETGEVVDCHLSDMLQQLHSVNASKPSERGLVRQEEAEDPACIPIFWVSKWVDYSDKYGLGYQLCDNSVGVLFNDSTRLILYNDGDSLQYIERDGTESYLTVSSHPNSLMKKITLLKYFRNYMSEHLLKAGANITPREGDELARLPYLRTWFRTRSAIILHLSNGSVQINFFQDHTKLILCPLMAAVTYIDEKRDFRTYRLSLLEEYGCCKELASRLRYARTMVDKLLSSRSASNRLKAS
G9a inh: G9a (human) methyltransferase inhibition; G9a H3K9 monomethylation, AlphaScreen, 2 h; 350,000 compounds, 8.8% hits; Potency, µM (doses to about 102 µM), for inactives: at the top dose activity, negative = inhibition, most hits filed as inhibitors; Q96KQ7; note: % is set by controls: 0 for no effect and ±100 for the full control effect; nearly all actives have a fitted effect of over 75% in size
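Signal arises when biotinylated H3K9 peptide, once monomethylated, bridges streptavidin donor and antibody-captured acceptor beads. Enzyme at 20 nM was preincubated 15 min with test compounds; peptide 500 nM and SAM 20 uM then reacted for 2 h.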
HP1b chromo inh: inhibitors of HP1-beta chromodomain binding to methylated histone tails | P83916 | AlphaScreen HP1-beta / biotin-H3K9me3 peptide binding | Potency, µM (doses to about 114 µM), for inactives: top-dose activity change, negative = inhibition, hits mostly inhibitors | 390,000 compounds, 0.56% hits; note: nearly all actives have a fitted effect of over 70% in size
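HP1-beta protein (50 nM final) preincubated 30 min at room temperature with biotinylated H3(1-18)K9me3 peptide (50 nM) in PBS pH 7.4, 0.01% Tween-20, then compound added for 30 min. AlphaScreen streptavidin donor/nickel chelate acceptor beads (10 ug/mL final), 30 min dark, luminescence read.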
BAZ2B inh: blocks human BAZ2B. AlphaScreen BAZ2B-H3K14Ac peptide displacement. Potency, µM (titrated, usually from 114 µM), for the others: top-dose activity change, negative = inhibition, usual class: inhibitors. 360,000 compounds, 4.4% hits. AID 504333; note: % is set by controls: 0 for no effect and ±100 for the full control effect; nearly all actives have a fitted effect of over 60% in size
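Inhibition is scored as reduced AlphaScreen emission. The BAZ2B/b-H3(5-23)K14Ac complex (50 nM each) in PBS pH 7.4, 0.01% Tween-20 meets compound (up to 110 uM) for 30 min at RT before bead addition.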
Sfp PPTase inh: inhibitors of Bacillus subtilis Sfp phosphopantetheinyl transferase. Potency, µM, inactives show largest response in the series, negative = inhibition, usual class: inhibitors. Biochemical Sfp PPTase activity, qHTS. Q9F4F7. 310,000 compounds, 3.5% hits;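 note: the enzyme is Sfp with the accession as filed and its product quenches rhodamine fluorescence; 0% = enzyme reaction without inhibitor and -100% = no enzyme wells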
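Sfp 15 nM + cpd, 15 min RT; start w/ rhodamine-CoA 5 uM, BHQ-2-YbbR 12.5 uM (final); 50 mM Hepes pH 7.6, 10 mM MgCl2, 0.01% NP-40, 0.01% BSA; read 525/598 nm at 0 and 30 min.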
JMJD2A Tudor: blocks the human JMJD2A Tudor domain; O75164; AlphaScreen JMJD2A-Tudor / H3K4me3 peptide binding; Potency, µM (doses to about 114 µM), for the others: at the top dose activity change, negative = inhibition, hits mostly inhibitors; 390,000 compounds, 4.4% hits; AID 504339; note: % is set by controls: 0 for no effect and ±100 for the full control effect; nearly all actives have a fitted effect of over 50% in size
* = called active by the depositor; ? = inconclusive; / = no result given; [ ] = dose if it differs, or a comment. Calls come from the whole dose curve; as a rule, active = well fitted curve in the direction sought with a large enough effect; inconclusive = small, poorly fitted or top-dose-only effect, or another doubt; inactive = no such curve, though single readings can be large; an effect the other way counts as inactive or inconclusive. Potency is the fitted concentration of half-maximal effect.

SMILES | PLK1 PBD inh | G9a inh | HP1b chromo inh | BAZ2B inh | Sfp PPTase inh | JMJD2A Tudor
COc1ccc(-c2nn(-c3ccccc3)cc2/C=C2/SC(=S)N(CCC(=O)O)C2=O)c(C)c1 | 11.9µM* | 39.8µM* | ? | 50.1µM* | -28.2% | 25.1µM*
Cc1ccc(S(=O)(=O)N[C@H]2COC(=O)[C@@H](Cc3ccccc3)NC(=O)[C@@H](C)COC(=O)C/C=C\[C@@H]2C)cc1 | / | / | / | / | 19.1% | /
O=Cc1cccn1-c1ccc(O)cc1 | 2.3% | -19.6% | 39.3% | 79.4µM* | 6.0% | -1.0%
CC1=C/C(=N\OS(=O)(=O)c2ccccc2)C(C(C)C)=CC1=O | -15.1% | 8.91µM* | ? | 35.5µM* | -28.1% | ?
Cc1ccccc1C(=O)NNC(=S)NC(=O)c1ccccc1 | -12.4% | 3.98µM* | -6.8% | 11.5% | -34.5% | -27.1%
S=c1[nH]nc(Cc2c[nH]c3ccccc23)o1 | -14.8% | 1.58µM* | 13.3% | -3.8% | -9.6% | 79.4µM*
Cc1ccc(NC(=O)CCc2c(C)nn(-c3ccc(N4CCOCC4)nn3)c2C)cc1 | -14.1% | 15.8% | 32.2% | -4.6%[57.1 µM] | 12.4% | -12.4%
CC(=O)Nc1ccc2c(c1)ncn2C | -4.0% | -0.1%[59 µM] | 59.9% | -1.3% | 10.4% | -14.5%[57.1 µM]
CC1CCN(CCCCOc2ccccc2Br)CC1 | 2.5% | 10µM* | -17.5% | ? | 50.1µM* | 15.8µM*
COc1ccccc1NC(CC(=O)c1ccccc1)C(=O)OCC(=O)c1ccc(F)cc1 (stereo unspecified) | -5.4% | ? | 13.0% | -6.8% | ? | -28.0%
CCN(CC)C(=N)/C(C#N)=N/Nc1ccccc1 | -0.3% | / | ? | -14.9% | 9.5% | 79.4µM*
Cc1c(NC(=O)CN2C(=O)NC(C)(c3ccc(OC(F)F)cc3)C2=O)c(=O)n(-c2ccccc2)n1C (stereo unspecified) | -3.5% | 50.1µM* | 19.7% | 0.6% | / | 0.0%
CCCn1c(=N)n(CC(=O)c2ccc([N+](=O)[O-])cc2)c2ccccc21 | -4.1% | 39.8µM* | 17.0% | 35.5µM* | ? | -22.8%
O=C(Nc1ccc(COc2ccccc2)cc1)Nc1cccc(C(=O)O)c1 | -15.9% | 0.0% | 15.6% | ? | 0.2% | -11.1%
COc1ccc2c(c1)c1c(c(=O)n(-c3ccccc3C)c(=O)n1CC(N)=O)n2C | / | -17.8%[59 µM] | 26.8% | -12.0% | / | 1.4%
O=C(Nc1cc(Cl)ccc1N1CCOCC1)c1cccnc1Cl | -4.9% | 14.7% | 20.7% | -8.8% | -27.7% | 1.1%
O=CN/C=C/c1cc(F)cc(F)c1F | / | / | / | / | 32.5% | /
COc1ccc(N2CCN(C(=O)COc3ccc(Cl)cc3Cl)CC2)cc1 | -7.3% | 6.31µM* | -16.1% | ? | 4.9% | ?
Cc1ccc(CN2CCc3nc(N4CCN(c5ccccc5F)CC4)ncc3C2)cc1C | / | 2.5%[59 µM] | 37.5% | -18.5% | / | -20.5%
CCOC(=O)c1ccc(-n2c(CCC(=O)O)ccc2-c2ccccc2)cc1O | / | 17.8µM* | -24.5% | 44.7µM* | / | -33.3%
Cc1ccc(OCCOCCN2CCN(C)CC2)c(C(C)(C)C)c1 | -9.6% | 14.1µM* | ? | 56.2µM* | 50.1µM* | 5.62µM*
CCOC(=O)C1CCCN(C(=O)c2cc(-c3ccncc3)nc3ccccc23)C1 (stereo unspecified) | -1.7% | -1.6% | 34.8% | 8.5% | / | -5.4%
CC(=O)Nc1cccc(NC(=O)C(=O)NCC(c2ccco2)N2CCc3ccccc3C2)c1 (stereo unspecified) | -8.7% | 13.2%[0.501 µM] | ? | -13.5% | / | -33.6%
COc1ccc(-n2c(Cc3cccn3C)nnc2SCC(=O)NCCc2ccccc2)cc1 | -8.0% | -9.6%[2.33 µM] | -15.1% | ? | 5.3% | -28.5%

Compound activity (PubChem)
